Results published in PubChem BioAssay AID624417 (National Center for Advancing Translational Sciences (NCATS), 2012).
The whole screen tested about 410,000 compounds, of which about 6,400 (1.6%) were called active. About 20% were inconclusive and are not listed. This is one part of a sample in which actives are shown more often than they occur. The call rests on the fitted dose curve; in most records, active means well fitted inhibition curve with a large enough effect; inconclusive means small, poorly fitted or top-dose-only effect; inactive means no such curve, though single readings can be large or run the other way.

Target: Glucagon-like peptide 1 receptor (Homo sapiens) (UniProt P43220)
Sequence (P43220 whole entry, looked up): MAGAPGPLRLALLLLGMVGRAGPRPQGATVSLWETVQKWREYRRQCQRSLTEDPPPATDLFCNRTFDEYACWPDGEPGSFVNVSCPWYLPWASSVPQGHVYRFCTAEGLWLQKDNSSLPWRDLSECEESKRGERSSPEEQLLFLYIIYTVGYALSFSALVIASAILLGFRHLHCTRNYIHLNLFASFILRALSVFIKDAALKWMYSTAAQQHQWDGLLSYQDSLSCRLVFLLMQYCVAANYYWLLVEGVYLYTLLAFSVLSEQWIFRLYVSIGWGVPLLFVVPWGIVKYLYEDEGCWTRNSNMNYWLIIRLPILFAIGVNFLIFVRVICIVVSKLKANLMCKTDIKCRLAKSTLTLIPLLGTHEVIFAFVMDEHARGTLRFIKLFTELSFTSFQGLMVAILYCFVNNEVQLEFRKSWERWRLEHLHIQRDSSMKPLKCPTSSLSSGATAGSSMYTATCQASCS
Assay: qHTS of GLP-1 Receptor Inverse Agonists (Inhibition Mode); further: nearly all actives have a fitted effect of over 55% in size
Details: HEK293 GLP-1R CRE-luciferase, luminescence, 24 h, GLP-1R form is constitutively active; series mostly up to 38.3 µM; activity change, negative = inhibition: at the top concentration
In short: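 qHTS in 1536-well format: reporter HEK293 cells expressing constitutive GLP-1R activity in DMEM + 10% Nu serum, 24 hr with compounds at 37 deg C, luminescence read after 12 min with detection reagent.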
On the % scale 0 is the no-effect control and ±100 the full control effect; potency means the concentration at half of the fitted maximal effect.

Structure (SMILES)	Potency	activity change, negative = inhibition
CCNC(=O)C1(C)CCN(Cc2ccc(C(=O)OCC)o2)C1 (stereo not given)	–	3.7% (inactive)
CN1CCn2cnc(C(=O)NCC(=O)OC(C)(C)C)c2C1=O	–	15.6% (inactive)
COc1ccc(S(=O)(=O)NC(=O)C2(C)CCN2C(=O)c2ccccc2CCc2ccccc2)cc1 (stereo not given)	–	-12.1% (inactive)
S=C(NCc1ccc(Cl)cc1)NC12CC3CC(CC(C3)C1)C2	8.91 µM (active)	–
CCOC(=O)N1C(=O)C[C@](Sc2ccc(C)cc2)(C(=O)OC)[C@H]1c1ccccc1	–	5.79% (inactive)
C[C@@H]1CN([C@H](C)CO)C(=O)c2cc(-c3ccc(F)cc3)cnc2O[C@H]1CN(C)C(=O)c1ccc(F)cc1	–	-8.66% (inactive)
O=C(NCc1ccncc1)c1cccc(NS(=O)(=O)c2ccc(F)c(F)c2)c1	–	-12.2% (inactive)
CCN1CCCC1CNC(=O)c1cc2c(=O)n(C)c3ccccc3c2n1C (stereo not given)	–	2.81% (inactive)
O=C(Nc1cc(Br)ccc1F)c1nc[nH]c1C(=O)NCc1ccccc1	–	-18.9% (inactive)
COc1ccc([C@H]2N[C@]3(CCCN(Cc4ccco4)C3=O)[C@H]3C(=O)N(C)C(=O)[C@@H]23)cc1	–	12% (inactive)
Cn1nc(-c2ccccc2)c(CSc2cccc(Cl)c2)c1Cl	10 µM (active)	–
CCOC(=O)N1CCN(C(=O)COc2ccc(Cl)cc2C)CC1	–	-2.5% (inactive)
CCc1c(C)nc2c(-c3ccccc3)c(C)nn2c1Nc1ccc(NC(C)=O)cc1	10 µM (active)	–
CSc1ccc(CCNC(=O)CS(=O)(=O)Cc2nc(-c3ccccc3F)oc2C)cc1	–	9.93% (inactive)
CCN1CCN(CCNC(=O)c2ccc3c(c2)NC(=O)/C(=C\c2cccc(Cl)c2)S3)CC1	–	-23.7% (inactive)
O=C(NCCC1CCCCN1S(=O)(=O)c1cccs1)C(=O)Nc1ccc(F)cc1F (stereo not given)	6.31 µM (active)	–
CCOc1ccc(CCNC(=O)COC(=O)c2ccc(C)c(S(=O)(=O)N3CCOCC3)c2)cc1OCC	–	3.97% (inactive)
Oc1ccc(-c2nc3ccc(Cl)cn3c2Nc2ccc3c(c2)OCO3)cc1	–	5.13% (inactive)
Clc1ncn(CCOc2ccccc2)c1Cl	–	15.4% [at 0.307 µM] (inactive)
CC1(C(=O)NS(=O)(=O)c2cccs2)CCN1C(=O)Cc1ccc(-c2ccccc2)cc1 (stereo not given)	–	-22.6% (inactive)

Structure (SMILES)	Potency	activity change, negative = inhibition
CCCc1c(C)nc2scc(-c3ccc(Cl)cc3)n2c1=O	–	-2.09% (inactive)
Cc1ccc(-c2cnc(C3CC3)o2)cc1S(=O)(=O)Nc1cccc(C)c1C	–	-11% (inactive)
CCCOc1cccc(C(=O)NCCCNC(=O)c2cccnc2)c1	–	20.7% (inactive)
COc1cccc(C(NC(C)=O)c2nc(-c3ccccc3OC)cs2)c1 (stereo not given)	–	-12.1% (inactive)
Cc1csc(SCC(=O)Nc2ccc(C)c(S(=O)(=O)N(C)C)c2)n1	–	4.33% (inactive)
CCN1C(=O)[C@H]2[C@@H](c3ccccc3)N[C@]3(CCCN(Cc4ccc(C)cc4)C3=O)[C@H]2C1=O	–	13.6% (inactive)
CCc1nc(SCC(=O)Nc2ccccc2OC)n[nH]1	–	9.23% (inactive)
Cc1cc2c3ccccc3[nH]c(=O)n2n1	–	23.2% (inactive)
CC1Oc2ccccc2N(Cc2cccnc2)C1=O (stereo not given)	–	20.6% (inactive)
C[C@H]1Cn2cnc(C(=O)N[C@H](C)c3ccccc3)c2C(=O)N1	–	8.44% (inactive)
CC(C)CN1CCC1(C)C(=O)Nc1ccc(OC(F)F)cc1 (stereo not given)	–	-21% (inactive)
CCc1cc(C(=O)c2ccc(OC)cc2)c(NC(=O)CN2CCN(C)CC2)s1	4.47 µM (active)	–
COc1ccc(C(=O)N2CCCCC2c2cc(C(=O)Nc3ccccc3)no2)cc1 (stereo not given)	10 µM (active)	–
CC1=C(C(=O)N(C)C)CC(CC(=O)NCCN2CCOCC2)C(=O)N1Cc1ccccc1 (stereo not given)	–	15.2% (inactive)
O=C1OCCN1C(=O)[C@H]1[C@H](c2ccc(Cl)cc2)C(c2cccc(Cl)c2)=NN1c1ccc(Br)cc1	7.94 µM (active)	–
OC[C@@H]1CN(Cc2cccs2)C[C@H](n2cnc3c(Nc4ccccc4)ncnc32)O1	–	-1.88% (inactive)
CCOC(=O)C1(CCOc2ccccc2)CCN(Cc2ccc(C#CCCO)cc2)CC1	7.94 µM (active)	–
Cc1ccc(S(=O)(=O)N(CC(=O)Nc2cccnc2)c2ccc(Br)cc2)cc1	11.2 µM (active)	–
CCOc1ccc(CNC(=O)C2CCN(c3nnc(-n4cccc4CNc4ccc(C)cc4)s3)CC2)cc1OC	–	-7.98% (inactive)
CC(C)(C)c1ccc(CN2C(=O)c3ccccc3S2(=O)=O)cc1	10 µM (active)	–

Structure (SMILES)	Potency	activity change, negative = inhibition
O[C@H]1CN(Cc2cccs2)[C@@H](c2ccc(Cl)cc2)C[C@@H]1n1cc(C2CC2)nn1	–	1.31% (inactive)
CCSc1ncc(Cl)c(C(=O)Nc2c(C(=O)c3ccccc3)oc3ccccc23)n1	–	7.74% (inactive)
Cc1ccc(CN2CCc3nc(N4CCN(C)CC4)ncc3C2)cc1	7.94 µM (active)	–
CC(C)c1nc2ccc(C(=O)O)cc2[nH]1	–	-1.32% (inactive)
CS(=O)(=O)c1cccc(-c2ccc3nncn3c2)c1	inactive	–
CCc1nc2ccc(C(=O)N3CCC(O)(Cc4ccccc4)CC3)cn2c1N(C)C(=O)Cc1ccccc1	–	-20% (inactive)
CCCC(=O)N1CCC1(C)C(=O)NCc1ccc(C(C)C)cc1 (stereo not given)	–	17.7% (inactive)
Cc1nn(Cc2ccccc2)c(C)c1CNC(=O)c1ccc(F)c(S(=O)(=O)N2CCOCC2)c1	–	-18.7% (inactive)
CCCCN(C)C(=O)C1CCN(Cc2ccccn2)CC1	–	-6.28% (inactive)
COc1cccc(N2CCN(CC(=O)Nc3ccnn3C3CCCC3)CC2)c1	–	-24.6% (inactive)
CNc1cncc(-c2cccc(C(=O)N3CCOCC3)c2)n1	–	2.33% (inactive)
CN(C(=O)c1cccc(OC2CCN(S(=O)(=O)N(C)C)CC2)c1)C1CCOC1 (stereo not given)	–	20.4% (inactive)
CCCCC(O)C1=C[N+](=O)CC=C1 (stereo not given)	–	17.7% (inactive)
Cc1ccc([C@H]2N[C@]3(CCCN(Cc4ccccc4)C3=O)[C@H]3C(=O)N(Cc4ccccc4)C(=O)[C@@H]23)cc1	–	-28.2% (inactive)
O=C(c1nnc(-c2ccc(Cl)cc2)o1)C1CCCC1	–	12.1% (inactive)
Cc1cccc(Nc2ccccc2C(=O)NCc2ccco2)c1C	12.6 µM (active)	–
Cc1cc(C(C)(C)C)oc1C(=O)N(CC(=O)NC1CCCC1)Cc1ccc(Cl)cc1	7.08 µM (active)	–
CC(C)c1cc(C(=O)O)n[nH]1	–	0% (inactive)
Cc1nc(NC(=O)C23CCC(C)(C(=O)O2)C3(C)C)sc1C (stereo not given)	–	-14.9% (inactive)
Cc1ccc(OCC(O)CN2CCN(CC(O)COc3ccc(C)cc3Cl)CC2)c(Cl)c1 (stereo not given)	–	3.12% (inactive)
